Compounds with a hit are over-represented: about 27% of the library has one in this group of screens.
CYP2C9 inhib – inhibitors of human CYP2C9; inhibition, % at 5 µM; P11712; hit rate 20% among 96,000; CYP2C9 Supersomes, luciferin-H conversion, luminescence;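 active means blocking of liver enzyme CYP2C9 beyond about 50% at 5 µM, limit read from the data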
CYP2C19 inhib – human CYP2C19 inhibition; hit rate 21% among 96,000; AID 778; P33261; CYP2C19 Supersomes, luciferin-H EGE luminescence, 30 min; inhibition, % at 5 µM;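 active means CYP2C19 inhibition above a set limit at 5 µM in the primary screen, cut at about 50% in these data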;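 further: plate controls were negative control wells for no effect and 2.5 mM tranylcypromine positive control for full effect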
Target sequence (P33261 whole entry, looked up): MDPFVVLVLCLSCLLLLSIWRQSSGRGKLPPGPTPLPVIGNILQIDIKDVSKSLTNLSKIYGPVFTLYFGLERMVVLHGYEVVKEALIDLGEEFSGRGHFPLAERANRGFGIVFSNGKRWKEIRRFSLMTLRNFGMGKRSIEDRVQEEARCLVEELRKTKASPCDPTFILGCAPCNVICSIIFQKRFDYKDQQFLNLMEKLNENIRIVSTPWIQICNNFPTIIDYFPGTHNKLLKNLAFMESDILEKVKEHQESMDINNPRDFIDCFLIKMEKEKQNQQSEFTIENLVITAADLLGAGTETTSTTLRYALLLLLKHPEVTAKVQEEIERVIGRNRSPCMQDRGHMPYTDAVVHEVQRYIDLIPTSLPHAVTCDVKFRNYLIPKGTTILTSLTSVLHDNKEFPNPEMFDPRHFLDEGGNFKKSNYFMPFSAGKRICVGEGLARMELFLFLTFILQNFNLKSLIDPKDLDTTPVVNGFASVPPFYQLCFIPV
Cav32 inh – human Cav3.2 channel inhibition, primary screen; O95180; Cav3.2-expressing cells, Fluo-4 calcium fluorescence FDSS; stronger effect = lower value; B-score at 10 µM; hit rate 4% among 100,000;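 active means single-dose well whose peak fluorescence ratio is a statistical outlier from its plate by either plate-standardised score or position-corrected B-score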
CYP2C19 act – increases human CYP2C19 enzyme activity; P33261; recombinant CYP2C19, luciferin-H EGE luminescence; stronger effect = higher value; 0 = fully inhibited enzyme, 1 = untreated enzyme; activation factor at 5 µM; 96,000 tested, under 10 active; AID 1025;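 active means activation factor of at least 2 at 5 µM in the primary screen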;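 further: 0 = wells with 2.5 mM tranylcypromine and 1 = vehicle-only wells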
CYP2C9 activ – activators of human CYP2C9; P11712; recombinant CYP2C9, luciferin-H conversion, luminescence; stronger effect = higher value; factor 1 = untreated enzyme, 0 = blocked; activation factor at 5 µM; hit rate 1.4% among 96,000; AID 1024;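 active means activation factor of 2 or more for CYP2C9 at a 5 µM dose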;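 further: 0 = sulfaphenazole-blocked wells and 1 = vehicle-only wells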
* marks the source's active call; other numbers are inactive results.

For O=C(c1cc2sccc2n1Cc1ccccc1)N1CCCc2ccccc21 the results were CYP2C9 inhib 94.7*, CYP2C19 inhib 88.0*, Cav32 inh -6.85*, CYP2C19 act 0.1 and CYP2C9 activ 0.1.
Screening CCCOc1ccc(S(=O)(=O)NCc2ccc(OC)cc2)cc1 returned CYP2C9 inhib 23.4, CYP2C19 inhib 58.1*, Cav32 inh -3.98, CYP2C19 act 0.4 and CYP2C9 activ 0.8.
For CCc1cc2c(CN3CCN(CC)CC3)cc(=O)oc2cc1O the results were CYP2C9 inhib -1.8, CYP2C19 inhib -14.8, Cav32 inh 0.0104, CYP2C19 act 1.1 and CYP2C9 activ 1.
Screening Cc1cccc(N=C2NC(=O)/C(=C3/C(=O)N(C)c4ccccc43)S2)c1C returned CYP2C9 inhib 92.9*, CYP2C19 inhib 50.5*, Cav32 inh -0.979, CYP2C19 act 0.5 and CYP2C9 activ 0.1.
`COC(=O)c1ccc(CSc2nnnn2-c2ccc(C)cc2C)o1` gave CYP2C9 inhib 86.1*, CYP2C19 inhib 89.6*, Cav32 inh -2.17, CYP2C19 act 0.1 and CYP2C9 activ 0.1.
For CCn1c2ccccc2c2cc(C3C(C#N)=C(N)Oc4n[nH]c(COC)c43)ccc21 (stereo not drawn) the results were CYP2C9 inhib 58.7*, CYP2C19 inhib 35.3, Cav32 inh 0.903, CYP2C19 act 0.6 and CYP2C9 activ 0.4.
Screening CC1Cc2ccccc2N1S(=O)(=O)c1cccs1 (stereo not drawn) returned CYP2C9 inhib 3.6, CYP2C19 inhib 80.9*, Cav32 inh -1.28, CYP2C19 act 0.2 and CYP2C9 activ 1.
Screening COc1ccc(S(=O)(=O)N2CCN(C(=O)[C@@H]3CCC(=O)N3C3OC(=O)c4ccccc43)CC2)cc1 (stereo partly drawn) returned CYP2C9 inhib 7.2, CYP2C19 inhib 5.1, Cav32 inh 0.609, CYP2C19 act 0.9 and CYP2C9 activ 0.9.
`Cc1ccc(N/C(SCc2ccccc2C)=C(/C#N)C(=O)NCc2ccco2)cc1C` gave CYP2C9 inhib 79.5*, CYP2C19 inhib 28.9, Cav32 inh -5.32*, CYP2C19 act 0.7 and CYP2C9 activ 0.2.
O=C1CSc2nc3ccccc3n21 was read as CYP2C9 inhib -30.1, CYP2C19 inhib -2.0, Cav32 inh 0.975, CYP2C19 act 1 and CYP2C9 activ 1.3.
For Cc1nc2ccccc2n1CC(O)Cn1c(C(F)(F)F)nc2ccccc21 (stereo not drawn) the results were CYP2C9 inhib 72.2*, CYP2C19 inhib 33.0, Cav32 inh -0.498, CYP2C19 act 0.7 and CYP2C9 activ 0.3.
Screening CCNc1nc(N)nc(Oc2ccc(OCCOc3ccc(Cl)cc3Cl)nn2)n1 returned CYP2C9 inhib 80.4*, CYP2C19 inhib 94.0*, Cav32 inh -0.00408, CYP2C19 act 0.1 and CYP2C9 activ 0.2.
For Cc1ccc(S(=O)(=O)N=C2SCCCS2)cc1 the results were CYP2C9 inhib -103.5, CYP2C19 inhib 36.7, Cav32 inh 0.0305, CYP2C19 act 0.6 and CYP2C9 activ 2*.
c1cc2ccc3ccc(-n4cnnn4)c4ccc(c1)c2c34 was read as CYP2C9 inhib -35.1, CYP2C19 inhib 42.4, Cav32 inh 1, CYP2C19 act 0.6 and CYP2C9 activ 1.4.
Cc1cc(C)n(-c2ccc(C(=O)OCc3nnc(-c4ccccc4)o3)cc2)n1 was read as CYP2C9 inhib 2.4, CYP2C19 inhib 7.3, Cav32 inh -0.666, CYP2C19 act 0.9 and CYP2C9 activ 1.
`Cc1ccc(-n2nc(C)c(C3C(C#N)=C(N)OC4=C3C(=O)CCC4)c2Cl)cc1` (stereo not drawn) gave CYP2C9 inhib 53.3*, CYP2C19 inhib 90.9*, CYP2C19 act 0.1 and CYP2C9 activ 0.5.
For c1cnc2c(OCc3nc4ccccc4[nH]3)cccc2c1 the results were CYP2C9 inhib 11.6, CYP2C19 inhib 94.8*, Cav32 inh 1.09, CYP2C19 act 0.1 and CYP2C9 activ 0.9.
`CC1=CC(C)(C)Nc2ccc(OC(=O)C(C)N3C(=O)c4ccccc4C3=O)cc21` (stereo not drawn) gave CYP2C9 inhib 87.4*, CYP2C19 inhib 35.6, Cav32 inh -0.0711, CYP2C19 act 0.6 and CYP2C9 activ 0.1.
Screening CCCCOc1ccc(NC2=NC3(CCCC3)N=C(N)N2)cc1 returned CYP2C9 inhib -16.2, CYP2C19 inhib -5.6, Cav32 inh 1, CYP2C19 act 1.1 and CYP2C9 activ 1.2.
For CCOC(=O)Cn1c(=O)oc2cc(S(=O)(=O)N3CCCc4ccccc43)ccc21 the results were CYP2C9 inhib 77.3*, CYP2C19 inhib 77.2*, CYP2C19 act 0.2 and CYP2C9 activ 0.2.
`Cn1c(SCc2c(Cl)cccc2Cl)nc(C(F)(F)F)cc1=O` gave CYP2C9 inhib 2.6, CYP2C19 inhib -8.8, Cav32 inh -0.76, CYP2C19 act 1.1 and CYP2C9 activ 1.
Screening CC(C)(C)Sc1nc(O)cc(=O)[nH]1 returned CYP2C9 inhib 4.7, CYP2C19 inhib -3.1, Cav32 inh 0.349, CYP2C19 act 1 and CYP2C9 activ 1.
For CC(C)CC(=O)Nc1cc(NC(=O)CC(C)C)cc(C(=O)NC(C)(C)C)c1 the results were CYP2C9 inhib 22.0, CYP2C19 inhib 19.9, Cav32 inh 0.979, CYP2C19 act 0.8 and CYP2C9 activ 0.8.
`Cn1c(N)c(C(=O)COC(=O)c2cccs2)c(=O)n(C)c1=O` gave CYP2C9 inhib 5.7, CYP2C19 inhib 12.3, Cav32 inh -0.544, CYP2C19 act 0.9 and CYP2C9 activ 0.9.
Screening O=C1c2ccccc2OC2(C=Cc3ccccc3O2)N1Cc1ccccc1 (stereo not drawn) returned CYP2C9 inhib 94.1*, CYP2C19 inhib 97.1*, CYP2C19 act 0 and CYP2C9 activ 0.1.
`COC(=O)C(NC(=O)c1ccc(F)cc1)(Nc1nc(C)cs1)C(F)(F)F` (stereo not drawn) gave CYP2C9 inhib -3.7, CYP2C19 inhib 36.9, Cav32 inh -1.98, CYP2C19 act 0.6 and CYP2C9 activ 1.
`CC1(C)Cc2ccccc2C(=NCCCCCC(=O)O)N1` gave Cav32 inh -0.318.
Cc1ccc(C(=O)CSc2nnc(-c3ccc4[nH]c(C)c(C)c4c3)o2)cc1C was read as CYP2C9 inhib 71.2*, CYP2C19 inhib 47.7, Cav32 inh 0.0548, CYP2C19 act 0.5 and CYP2C9 activ 0.3.
O=C(OCCN1CCOCC1)c1cccs1 was read as CYP2C9 inhib -10.9, CYP2C19 inhib 1.7, Cav32 inh -0.00576, CYP2C19 act 1 and CYP2C9 activ 1.1.
For Oc1ccccc1C1Nc2cccc3cccc(c23)N1 the results were CYP2C9 inhib -0.5, CYP2C19 inhib 40.7, Cav32 inh -0.268, CYP2C19 act 0.6 and CYP2C9 activ 1.
Screening COc1ccc(C2=NOC(C(=O)NCCCn3ccnc3)C2)cc1 (stereo not drawn) returned CYP2C9 inhib 84.5*, CYP2C19 inhib 84.1*, Cav32 inh -0.223, CYP2C19 act 0.2 and CYP2C9 activ 0.2.
COC(=O)c1cn(NC(=O)c2ccc3c(c2)OCO3)c(=O)c2ccccc12 was read as CYP2C9 inhib 15.4, CYP2C19 inhib 3.1, Cav32 inh 0.762, CYP2C19 act 1 and CYP2C9 activ 0.8.
